The values that follow come from PubChem BioAssay (EPA / NIEHS).

Holding throughout (settings): mRNA level, 48 h; actives raise or lower the signal
Read-out in one assay: CYP2E1 (gene 1571)
Description: LTEA_HepaRG_CYP2E1: Life Technologies and Expression Analysis (LTEA) Assay for CYP2E1 using HepaRG (AID 2283485). In outline:
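Readout is qRT-PCR of CYP2E1 mRNA, normalized to three housekeeping genes and fitted bidirectionally against 0.5% DMSO. HepaRG cells were dosed 48 h at eight concentrations, highest 100 uM with half-log dilutions.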

Read-out in the next assay: CYP4A11 (gene 1579)
In words: LTEA_HepaRG_CYP4A11: Life Technologies and Expression Analysis (LTEA) Assay for CYP4A11 using HepaRG (AID 2283486). In outline:
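Human hepatic HepaRG cultures receive duplicate 48 h exposures across a concentration-response series topping at 100 uM. Expression changes in CYP4A11 are measured by qRT-PCR relative to DMSO controls.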

Read-out in assay [1]: Cytochrome P450 3A4 (Homo sapiens) (UniProt P08684)
Description: LTEA_HepaRG_CYP3A4: Life Technologies and Expression Analysis (LTEA) Assay for CYP3A4 using HepaRG (AID 2283487). In outline:
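HepaRG, 48 h exposure, 8-pt CRC from 100 uM (half-log), 0.5% DMSO, duplicates; serum-free induction medium. Readout: CYP3A4 mRNA, qRT-PCR, ACTB/GAPDH/POLR2A normalization. Bidirectional fit vs DMSO.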

Read-out in assay [2]: Pro-epidermal growth factor (Homo sapiens) (UniProt P01133)
Description: LTEA_HepaRG_EGF: Life Technologies and Expression Analysis (LTEA) Assay for Epidermal growth factor (EGF) using HepaRG (AID 2283489). In a few lines:
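Concentration-response mRNA assay: HepaRG cells dosed 48 h (max 100 uM, 0.5% DMSO), EGF measured by qRT-PCR and normalized to ACTB/GAPDH/POLR2A.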

Read-out in assay [3]: Early growth response protein 1 (EGR1) transcription factor, EGR1 (gene 1958)
Description: LTEA_HepaRG_EGR1: Life Technologies and Expression Analysis (LTEA) Assay for Early growth response protein 1 (EGR1) transcription factor using HepaRG (AID 2283490). In outline:
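EGR1 expression change in human HepaRG after 48 h chemical exposure, assessed by housekeeping-normalized qRT-PCR; concentration-response up to 100 uM, fitted in both directions against DMSO controls.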

Read-out in assay [4]: Ezrin (EZR), EZR (gene 7430)
In words: LTEA_HepaRG_EZR: Life Technologies and Expression Analysis (LTEA) Assay for Ezrin (EZR) using HepaRG (AID 2283491). In outline:
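Read-out is EZR transcript level by qRT-PCR, normalized to three housekeeping genes and fitted bidirectionally against the DMSO control. Human HepaRG cells received test chemicals for 48 h at eight half-log concentrations up to 100 uM in 0.5% DMSO.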

Read-out in a further assay: CYP3A5 (gene 1577)
Description: LTEA_HepaRG_CYP3A5: Life Technologies and Expression Analysis (LTEA) Assay for CYP3A5 using HepaRG (AID 2283493). In outline: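 Human HepaRG hepatic cells receive 48 h chemical treatment at eight concentrations (half-log steps from 100 uM) in 0.5% DMSO. Expression of CYP3A5 is quantified by Fluidigm qRT-PCR and normalized to three reference genes.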

Read-out in assay [5]: Fatty Acid-Binding Protein 1 (FABP1), FABP1 (gene 2168)
Description: LTEA_HepaRG_FABP1: Life Technologies and Expression Analysis (LTEA) Assay for Fatty Acid-Binding Protein 1 (FABP1) using HepaRG (AID 2283494). In outline: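 Values reflect bidirectional concentration-response fitting of FABP1 mRNA change against 0.5% DMSO controls. Human HepaRG cultures received eight half-log doses (top 100 uM) for 48 h; expression quantified by TaqMan qRT-PCR with housekeeping-gene normalization.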

Read-out in assay [6]: Cytochrome P450 4A22 (Homo sapiens) (UniProt Q5TCH4)
In words: LTEA_HepaRG_CYP4A22: Life Technologies and Expression Analysis (LTEA) Assay for Cytochrome P450 4A22 (CYP4A22) using HepaRG (AID 2283495). In outline:
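Concentration-response (8 points, max 100 uM, 0.5% DMSO) in human HepaRG liver cells after 48 h exposure. CYP4A22 mRNA by TaqMan qRT-PCR with housekeeping-gene normalization.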

Read-out in assay [7]: Glutamate-cysteine ligase catalytic (GCLC), GCLC (gene 2729)
In words: LTEA_HepaRG_GCLC: Life Technologies and Expression Analysis (LTEA) Assay for Glutamate-cysteine ligase catalytic (GCLC) using HepaRG (AID 2283498). In a few lines:
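Oxidative-stress marker GCLC is measured as mRNA change in human HepaRG liver cells after 48 h chemical treatment in 0.5% DMSO, eight concentrations from 100 uM. Activity is fitted bidirectionally against vehicle.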

Read-out in assay [8]: growth arrest and DNA damage 45 (GADD45G), GADD45G (gene 10912)
Description: LTEA_HepaRG_GADD45G: Life Technologies and Expression Analysis (LTEA) Assay for growth arrest and DNA damage 45 (GADD45G) using HepaRG (AID 2283499). In a few lines: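 Concentration-response in HepaRG: 48 h dosing, 0.5% DMSO, highest level 100 uM. GADD45G expression by qRT-PCR, normalised to endogenous controls; bidirectional fit to DMSO.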

Read-out in assay [9]: Glutathione S-transferase M3 (GSTM3), GSTM3 (gene 2947)
Description: LTEA_HepaRG_GSTM3: Life Technologies and Expression Analysis (LTEA) Assay for Glutathione S-transferase M3 (GSTM3) using HepaRG (AID 2283501). In outline:
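Expression of GSTM3 is determined by qRT-PCR in human liver HepaRG cells treated 48 h with an 8-point half-log range from 100 uM in 0.5% DMSO.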

Read-out in assay [10]: Heat shock 70 kDa protein 1 (HSPA1A), gene 3303
Description: LTEA_HepaRG_HSPA1A: Life Technologies and Expression Analysis (LTEA) Assay for Heat shock 70 kDa protein 1 (HSPA1A) using HepaRG (AID 2283502). In outline: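 Cells were plated and cultured for 48 h, then switched to serum-free induction medium. Chemicals were added at eight half-log concentrations up to 100 uM for 48 h. RNA was then isolated and HSPA1A measured by qRT-PCR with bidirectional curve fitting against DMSO.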

Read-out in assay [11]: Hypoxia-inducible factor 1-alpha (Homo sapiens) (UniProt Q16665)
In words: LTEA_HepaRG_HIF1A: Life Technologies and Expression Analysis (LTEA) Assay for Hypoxia-inducible factor 1 (HIF1A) Trancription factor using HepaRG (AID 2283503). In a few lines: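 HIF1A transcript level read by qRT-PCR (ACTB, GAPDH, POLR2A normalization) after 48 h chemical exposure of HepaRG cultures. Eight half-log concentrations, top 100 uM, 0.5% DMSO vehicle, duplicates; bidirectional curve fit against DMSO baseline.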

Read-out in assay [12]: 3-Hydroxy-3-Methylglutaryl-CoA Synthase 2 (HMGCS2), HMGCS2 (gene 3158)
In words: LTEA_HepaRG_HMGCS2: Life Technologies and Expression Analysis (LTEA) Assay for 3-Hydroxy-3-Methylglutaryl-CoA Synthase 2 (HMGCS2) using HepaRG (AID 2283504). In outline: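 This steatosis marker was read as HMGCS2 mRNA change in HepaRG cells treated 48 h with up to 100 uM chemical. Normalisation used housekeeping genes; activity in either direction was fitted relative to 0.5% DMSO vehicle.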

Read-out in assay [13]: Glutamate-cysteine ligase regulatory (GCLM), GCLM (gene 2730)
Description: LTEA_HepaRG_GCLM: Life Technologies and Expression Analysis (LTEA) Assay for Glutamate-cysteine ligase regulatory (GCLM) using HepaRG (AID 2283500). In a few lines:
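Endpoint is GCLM transcript level by qRT-PCR, normalized to three housekeeping genes, after 48 h chemical exposure of human HepaRG cells (0.5% DMSO vehicle, top 100 uM, half-log dilutions). Fitting was bidirectional relative to DMSO.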

Read-out in assay [14]: Glutathione S-Transferase (GSTA2), GSTA2 (gene 2939)
Description: LTEA_HepaRG_GSTA2: Life Technologies and Expression Analysis (LTEA) Assay for Glutathione S-Transferase (GSTA2) using HepaRG (AID 2283497). In a few lines: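 Oxidative-stress marker GSTA2 is quantified by TaqMan qRT-PCR in HepaRG cultures treated 48 h across an eight-point range to 100 uM. Expression is normalized to endogenous controls and compared with 0.5% DMSO vehicle.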

Where “and” joins values, the source holds several entries; their conditions need not be identical. Identical values can stand only once. A structure can be active in one record and inactive in another. Calls of active or inactive are those of the source. The calls were made as follows: active = hit-call score of the fitted dose curve at least 0.9, where 1 is the maximum; inactive = score below 0.9.

Hypoxia-inducible factor 1-alpha (Homo sapiens), sequence (Q16665 whole entry, looked up): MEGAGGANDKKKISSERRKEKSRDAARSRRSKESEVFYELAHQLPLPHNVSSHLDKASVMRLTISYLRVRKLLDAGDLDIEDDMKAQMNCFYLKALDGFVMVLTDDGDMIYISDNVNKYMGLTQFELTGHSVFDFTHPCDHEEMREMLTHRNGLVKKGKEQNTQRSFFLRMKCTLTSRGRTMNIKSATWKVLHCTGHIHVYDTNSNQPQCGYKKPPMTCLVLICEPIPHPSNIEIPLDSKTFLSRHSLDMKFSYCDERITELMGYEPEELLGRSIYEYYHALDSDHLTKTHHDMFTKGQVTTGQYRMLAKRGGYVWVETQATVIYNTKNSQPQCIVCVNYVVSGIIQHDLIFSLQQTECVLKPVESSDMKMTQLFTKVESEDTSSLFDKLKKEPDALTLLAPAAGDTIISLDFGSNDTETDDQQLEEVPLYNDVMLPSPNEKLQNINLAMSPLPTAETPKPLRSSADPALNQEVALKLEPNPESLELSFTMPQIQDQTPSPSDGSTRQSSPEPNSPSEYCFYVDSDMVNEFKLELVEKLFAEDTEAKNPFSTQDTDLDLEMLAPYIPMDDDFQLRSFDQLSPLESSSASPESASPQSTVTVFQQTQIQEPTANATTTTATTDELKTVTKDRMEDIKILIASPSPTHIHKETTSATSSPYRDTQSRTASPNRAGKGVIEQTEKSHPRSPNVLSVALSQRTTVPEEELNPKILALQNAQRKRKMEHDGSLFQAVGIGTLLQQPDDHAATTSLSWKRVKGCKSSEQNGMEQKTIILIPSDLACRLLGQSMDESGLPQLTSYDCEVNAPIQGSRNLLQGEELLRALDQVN
Cytochrome P450 3A4 (Homo sapiens), sequence (P08684 whole entry, looked up): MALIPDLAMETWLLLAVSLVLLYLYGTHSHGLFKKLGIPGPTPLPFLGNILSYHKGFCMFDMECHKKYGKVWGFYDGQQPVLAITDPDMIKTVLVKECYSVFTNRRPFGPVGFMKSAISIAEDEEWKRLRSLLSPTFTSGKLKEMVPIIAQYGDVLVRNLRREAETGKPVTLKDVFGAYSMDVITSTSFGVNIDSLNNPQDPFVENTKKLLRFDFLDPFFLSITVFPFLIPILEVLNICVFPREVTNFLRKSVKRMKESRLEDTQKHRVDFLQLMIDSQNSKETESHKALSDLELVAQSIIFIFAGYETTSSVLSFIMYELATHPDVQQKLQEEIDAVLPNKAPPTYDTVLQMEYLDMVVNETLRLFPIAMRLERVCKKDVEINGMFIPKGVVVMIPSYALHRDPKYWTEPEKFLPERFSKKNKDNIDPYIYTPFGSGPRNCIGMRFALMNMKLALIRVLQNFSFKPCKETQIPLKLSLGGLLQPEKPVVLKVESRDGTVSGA

In the case of `CCNc1nc(Cl)nc(NC(C)C)n1`, the AC50 (in general, the concentration at which the activity in the assay is half-maximal) is 16.6 µM (active) in the assay with CYP2E1 (gene 1571), 50 µM (active) with CYP4A11 (gene 1579), 15.7 µM (active) in [1] and 50 µM (active) in assay [6]. The compound was classed as inactive (in assay [2]; in [3]; in [4]; in the assay with CYP3A5 (gene 1577); in [5]; in assay [7]). Besides, the compound was called inactive in assay [8], in assay [9], in assay [10], in assay [11] and in assay [12].

As to `CC1COC(Cn2cncn2)(c2ccc(Oc3ccc(Cl)cc3)cc2Cl)O1` (stereo not drawn), the AC50 with CYP2E1 (gene 1571) was 8.67 µM (active); with CYP4A11 (gene 1579), 12.9 µM (active); in assay [1] it was 23.2 µM (active); in assay [3], 63.2 µM (active); in [4], 479 nM (active); with CYP3A5 (gene 1577), 84.1 µM (active). In addition, the AC50 in assay [5] was 23.3 µM (active); in assay [6], 15.5 µM (active); in assay [8], 12.2 µM (active); in [11] it was 11.6 µM (active); in [12] it was 11.7 µM (active). The compound was called inactive in assay [2], in assay [7] and in [9].

For `CO/C=C(/C(=O)OC)c1ccccc1Oc1cc(Oc2ccccc2C#N)ncn1`, the half-maximal activity concentration (AC50) in the assay with CYP2E1 (gene 1571) is 34.6 µM (active) and 50 µM (active) and 33.2 µM (active); in the assay with CYP4A11 (gene 1579), 66.4 µM (active) and 68.3 µM (active) and 40.2 µM (active); in [3] it was 13 µM (active) and 13.3 µM (active); in the assay with CYP3A5 (gene 1577) it was 62.6 µM (active) and 35.6 µM (active); in assay [5], 82.4 µM (active) and 75.6 µM (active) and 73.2 µM (active); in [6], 76.3 µM (active) and 66.9 µM (active) and 65.6 µM (active). The AC50 is 78 µM (active) and 80.2 µM (active) and 73.5 µM (active) in [8]; 83.1 µM (active) in assay [9]; 86.1 µM (active) in [11]. Moreover, the result (in [2]; in assay [3]; in assay [4]; in the assay with CYP3A5 (gene 1577); in assay [7]; in assay [9]) was inactive. Further, the compound was classed as inactive in assay [11].

For `CCCC1COC(Cn2cncn2)(c2ccc(Cl)cc2Cl)O1` (stereo not drawn), the concentration at half-maximal activity (AC50) is 13.5 µM (active) with CYP2E1 (gene 1571); 34.7 µM (active) with CYP4A11 (gene 1579); 36.3 µM (active) in [5]; 31.7 µM (active) in assay [6]; 35.6 µM (active) in assay [8]; 50 µM (active) in [13]. The values for the AC50 in [9] and in assay [11] were 64.5 µM (active) and 50 µM (active), respectively. The result (in assay [2]; in assay [3]; in assay [4]; in the assay with CYP3A5 (gene 1577); in assay [7]) was inactive.

With `CC(C)C1(C)N=C(c2nc3ccccc3cc2C(=O)O)NC1=O` (stereo not drawn), the result (in the assay with CYP2E1 (gene 1571); with CYP4A11 (gene 1579); in assay [2]; in assay [3]; in assay [4]; with CYP3A5 (gene 1577)) was inactive. The result in [5], in assay [6], in [7], in assay [8], in assay [9] and in assay [11] was inactive. In assay [1], the AC50 was 18.8 µM (active).

Take `COc1nc(NC(C)C)nc(NC(C)C)n1`: the figures for the AC50 (in the assay with CYP2E1 (gene 1571); in assay [1]; in assay [5]) were 37 µM (active), 7.19 µM (active) and 23.1 µM (active), respectively. For the same compound, the compound was called inactive (in the assay with CYP4A11 (gene 1579); in [2]; in assay [3]; in assay [4]; with CYP3A5 (gene 1577); in assay [6]). Moreover, the compound was called inactive in [7], in assay [8], in assay [9], in [11] and in assay [12].

In the case of `CCCCC(CC)COC(=O)c1ccccc1C(=O)OCC(CC)CCCC` (stereo not drawn), the compound was called inactive (with CYP2E1 (gene 1571); with CYP4A11 (gene 1579); in assay [2]; in assay [3]; in assay [4]; in the assay with CYP3A5 (gene 1577)). In addition, the call in assay [5], in assay [6], in assay [14], in assay [7], in [8] and in assay [9] was inactive. Also, the compound was called inactive in assay [11].
